Experimental findings from PubChem BioAssay AID1949 (Southern Research Institute, 2009) are described below.

Among all 100,000 compounds or so, about 1,600 (1.6%) were called active. Not shown: some 3% with an inconclusive outcome. These entries were drawn from the full list. Values without a mark were called inactive. The rule behind the calls is not given here.

The assay is described as follows: Mycobacterium tuberculosis H37Rv growth inhibition, cell based, confirmatory dose response (AID 1949).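 For inhibition: bacteria grown 7 days with compound before Alamar blue readout; 0% = untreated bacteria wells and 100% = bacteria with saturating antibiotic.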 The following applies: M. tuberculosis H37Rv growth inhibition; stronger effect = higher value.
As for `CCOc1ccc(N2C(=O)CC(NCCNC(=O)c3ccc(Cl)cc3)C2=O)cc1` (configuration not stated), the inhibition was 2.16%.
For `Cc1cc(C(=O)NC2CCCc3ccccc32)no1` (configuration not stated), the inhibition entry is “inactive”.
Then `COc1ccc(NC(=O)CSc2nnnn2-c2ccccc2Cl)c(OC)c1`, with “inactive”; and `Cc1sc2ncnc(SCC(=O)NCC3CCCO3)c2c1-c1ccc(Cl)cc1` (configuration not stated), with 2.71%.
Then `CS(=O)(=O)NC1c2cccc3cccc(c23)C1N1CCCCC1` (configuration not stated), with “inactive”.
`CC1CN(C(=O)C(C)Oc2ccc(Cl)cc2Cl)CC(C)O1` (configuration not stated): the inhibition result is “inactive”.
Consider `Cc1ccc(-c2nn(C)c(=O)c3ccccc23)cc1CNC(=O)c1cccs1`, for which the inhibition entry was “inactive”.
`Cc1cc(Oc2coc3cc(OCC(=O)Nc4ccccc4)ccc3c2=O)cc(C)c1Cl`: the inhibition entry is “inactive”.
Take `COc1cc(C(=O)Nc2ccccc2C(=O)NCCc2ccccc2)cc(OC)c1OC`: the inhibition result is “inactive”.
As for `Cn1nc([N+](=O)[O-])nc1Sc1nnc(-c2ccccc2)o1`, the inhibition was 49.7%.
In the case of `COc1ccc(-c2cc(C(=O)O)c3cc(Br)ccc3n2)c(OC)c1`, the inhibition result is “inactive”.
Turning to `CN1CCCC1c1cccnc1N` (configuration not stated), the inhibition was 1.61%.
For the compound `COc1ccc(NC(=S)N2CCN(c3ccc(F)cc3)CC2)c(OC)c1`, the inhibition result is “inactive”.
As for `O=[N+]([O-])c1ccccc1S(=O)(=O)N1CCN(c2ncccn2)CC1`, the inhibition result was “inactive”.
As for `Cc1ccc(-c2nnc(Nc3cccc(O)c3)c3ccccc23)cc1S(=O)(=O)NC(C)(C)CO`, the inhibition entry was “inactive”.
Consider `COC(=O)c1cccc(NC(=O)CCN2C(=O)c3ccccc3C2=O)c1`, for which the inhibition entry is “inactive”.
Then `O=C(c1cc2n(n1)C(C(F)(F)F)CC(c1ccccc1)N2)N1CCCc2ccccc21` (configuration not stated), with “inactive”; and `Cc1ccc(Nc2nc(CSc3nnc(-c4ccccc4)o3)cs2)cc1`, with “inactive”; and `CCCN1CCN(CCCNC(=S)Nc2ccc(F)cc2)CC1`, with “inactive”.
For `COc1ccc(C(=O)Nc2cccc(C(C)=O)c2)cc1I`, the inhibition result was “inactive”.
`CC1(C)Cc2nc3sc4c(=O)n(CC(=O)c5ccccc5)cnc4c3cc2CO1`: the inhibition was 0.12%.
Turning to `CC1(C)NC(=O)N(CCCSc2ccc(Cl)cc2)C1=O`, the inhibition was 4.37%.
As for `Cc1ccc(NC(=O)c2cccc(F)c2)cc1[N+](=O)[O-]`, the inhibition entry was “inactive”.
In the case of `CC1(C)Cc2nc(N3CCCC3)c(C#N)cc2CO1`, the inhibition is 1.56%.
With `O=C(NC(=S)Nc1ccc2c(c1)Cc1ccccc1-2)c1ccc(Br)cc1`, the inhibition entry was “inactive”.
As to `CC(=O)c1cccc(NC(=O)N2CCN(C(c3ccccc3)c3ccccc3)CC2)c1`, the inhibition entry was “inactive”.
Consider `COc1ccccc1NC(=O)c1c(NC(=O)c2ccccc2C)sc2c1CCCC2`, for which the inhibition result was “inactive”.
In the case of `COc1ccc(Oc2ccc(NS(=O)(=O)c3ccc(NC(C)=O)cc3)cc2)cc1`, the inhibition is 0.37%.
With `O=C(CNC(=O)C1CCCCC1)NNC(=O)c1ccc(Cl)cc1Cl`, the inhibition entry was “inactive”.
On to `O=c1ccc2ccc(OCc3ccc(Br)cc3F)cc2o1`, for which the inhibition entry is “inactive”.
Turning to `C=C1C2(C(=O)Nc3ccc(Br)cn3)CCC(C2)C1(C)C` (configuration not stated), the inhibition is 0.92%.
For `COc1ccc(S(=O)(=O)N(C)CC(=O)NC2CCCCC2)cc1C`, the inhibition was 2.13%.
`CCn1c(SCC(=O)Nc2cccc(F)c2C)nnc1-c1ccc(OC)cc1`: the inhibition entry was “inactive”.
For `Cc1ccc(-c2cc(C(=O)NC3=NCCS3)c3cc(Br)ccc3n2)o1`, the inhibition is 3.59%.
As to `Cc1cccc(-n2c(CCc3ccccc3)nnc2SCC(=O)Nc2c(C)cc(C)cc2C)c1`, the inhibition was 7.24%.
Turning to `O=[N+]([O-])c1ccc(NC(=S)NCCCn2ccnc2)cc1`, the inhibition entry was “inactive”.
For the compound `COc1ccc(C)cc1N(CC(=O)NCc1ccc(Cl)cc1Cl)S(C)(=O)=O`, the inhibition result is “inactive”.
On to `O=S(=O)(NCCSc1ccccn1)c1ccc(Br)cc1`, for which the inhibition is 5.4%.
With `CCCCc1ccc(NC(=O)c2ccc3ccccc3c2)cc1`, the inhibition was 0.83%.
Then `COc1ccc(N2CCN(c3nc(NCCc4ccc(OC)c(OC)c4)nc(N4CCOCC4)n3)CC2)cc1`, with 40.6%; and `CCCCc1ccc(NC(=S)N2CCN(C(=O)c3ccco3)CC2)cc1`, with “inactive”; and `O=C(c1cccs1)N1N=C(c2cccs2)CC1c1cccs1` (configuration not stated), with “inactive”.
Regarding `CCOc1ccc(C(=O)c2oc3ccccc3c2NC(=O)C2COc3ccccc3O2)cc1` (configuration not stated), the inhibition entry was “inactive”.
For the compound `O=C(NCc1ccccn1)Nc1ccc2c(c1)OCO2`, the inhibition entry was “inactive”.
Then `Cc1onc(-c2ccccc2Cl)c1C(=O)Nc1nc2ccc(Cl)cc2s1`, with “inactive”; and `COc1ccc2nc(NC(=O)CN3CCCCC3)sc2c1`, with 3.2%; and `CCSc1nc(-c2cccs2)cc(-c2cccs2)c1C#N`, with 5.48%.
Then `CCCC(C)c1nnc(NC(=O)CSCc2ccccc2)s1` (configuration not stated), with “inactive”; and `CC(C)NCC(O)Cn1c2c(c3ccccc31)CCCC2=O` (configuration not stated), with “inactive”.
Take `CCN(CC)CCCNC(=S)Nc1ccc(Br)cc1`: the inhibition was 1.11%.
Take `CS(=O)(=O)N(CC(=O)Nc1ccccc1C(=O)N1CCCC1)c1cccc(F)c1`: the inhibition result is “inactive”.
For `Cc1ccc(CN2CCC(N3CCN(c4ccccc4F)CC3)CC2)cc1`, the inhibition result is “inactive”.
With `COc1ccc(S(=O)(=O)N(C(C)=O)c2ccc3oc4c(c3c2)CCCC4)cc1[N+](=O)[O-]`, the inhibition was 6.65%.
Then `O=C(CCCCC(=O)NC1=NCCS1)NC1=NCCS1`, with 1.73%.
Then `Cc1cc(Cl)ccc1OCC(=O)NCCCn1ccnc1`, with “inactive”; and `COc1ccc(OC)c(NC(=O)c2cccc(F)c2)c1`, with “inactive”.
As for `CCC(=O)Nc1nnc(SCC(=O)Nc2cccc(Cl)c2)s1`, the inhibition entry is “inactive”.
`CC1=CC(c2ccc(Cl)cc2)n2ncnc2N1` (configuration not stated): the inhibition entry is “inactive”.
Then `Cc1cc(C)c(NC(=O)COc2ccc(-c3ccccc3)cc2)c(C)c1`, with 0.67%; and `CN1C(=O)C2C(C1=O)N1C(c3cccs3)C3C(=O)N(C)C(=O)C3N1C2c1cccs1` (configuration not stated), with “inactive”; and `Cc1nnc(SCC(=O)Nc2cccc(Cl)c2Cl)n1-c1ccc(F)cc1`, with 32.3%.
As to `Cc1cc(NC(=O)Cc2ccc(Br)cc2)no1`, the inhibition entry is “inactive”.
Then `O=C(CSc1nc2ccccc2[nH]1)Nc1ccc(Cl)cn1`, with “inactive”; and `Cc1c(NC(=O)CSc2nnnn2-c2ccc(O)cc2)c(=O)n(-c2ccccc2)n1C`, with “inactive”; and `Cc1ccc(CC(=O)Nc2ccc(S(=O)(=O)N3CCC(C)CC3)cc2)cc1`, with “inactive”.
Then `COc1cc(S(=O)(=O)NC(c2ccccc2)c2ccccc2)ccc1Cl`, with “inactive”; and `O=C(CSc1nnc(-c2ccncc2)n1-c1ccccc1)c1ccc(Cl)cc1`, with “inactive”.
